58 molecules from PubChem BioAssay AID1117267 (The Scripps Research Institute Molecular Screening Center, 2014) can be followed below.

Molecules are shown by their SMILES. Hit rate of the full screen: of about 92,000 compounds, about 1,200 (1.3%) were called active.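 How the source made its calls: active means activation above the mean of all tested compounds plus 3 SD (cut at about 9.5% in these data); inactive means the rest.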 The list comes from a sample in which actives are over-represented; it also holds similar structures and randomly drawn compounds.

The assay is described as follows: compounds raising TTR promoter-driven luciferase – cell-based, luminescence, SH-SY5Y, TTR promoter Gaussia luciferase, primary screen (AID 1117267).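 Further: cells exposed to compounds for one day before reading; 0% = median of all test compound wells on the plate.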 As to conditions: at 16.7 µM, stronger effect = higher value, 100% = recombinant luciferase protein wells.
For `COc1cc(C(=O)NNC(=O)CN2C(=O)NC3(CCCC3)C2=O)cc(OC)c1OC`, the activation is -1.23% (inactive).

For the molecule `COc1ccc(CN2CN(C3CCCC3)CSC2=S)cc1`, the activation was -1.82% (inactive). In the case of `COc1cc(/C=N/N2CCN(c3ccccc3)CC2)ccc1OC(C)=O`, the activation is 1.16% (inactive).

Take `O=C(CS(=O)(=O)c1ccccc1)Nc1ccc(S(=O)(=O)Nc2ccccn2)cc1`: the activation is 11.2% (active).

Take `O=C(O)C1OC(C(=O)O)C2C1C(F)(F)C2(F)F` (stereo not drawn): the activation is 15.5% (active).

As for `CC(=O)Nc1ccc(C(=O)Nc2nc(-c3cc(C)n(Cc4ccccc4)c3C)cs2)cc1`, the activation is -0.51% (inactive). To `CCOc1ncccc1C(=O)N(C)CC(=O)Nc1ccc(F)cc1` belongs 4.43% (inactive); to `COc1ccccc1/C=N/Nc1nc(C)c(C(C)=O)s1`, 0.48% (inactive).

As to `Cc1cccc(OCCCC(=O)Nc2ccc(S(=O)(=O)N3CCCC3)cc2)c1`, the activation is -3.27% (inactive).

Turning to `CCOC(=O)Cc1csc(NC(=O)COc2ccc3c(C)cc(=O)oc3c2)n1`, the activation was -0.4% (inactive). To `O=C(CCc1n[nH]c(=O)[nH]c1=O)N/N=C/c1ccc(Br)o1` belongs 3.17% (inactive); to `CCOC(=O)c1cc(-c2ccc(Cl)s2)nc2c1c(C)nn2C`, 15.8% (active); to `CCC(O)C1CCN(Cc2cn(-c3ccc(OC)cc3)nc2-c2cccc(F)c2)CC1` (stereo not drawn), 2.63% (inactive). To `Nc1nc(SCC(=O)Nc2ccc(Cl)cc2C(F)(F)F)n[nH]1` belongs 0.01% (inactive); to `CCN(CC)CCCN=C(N)N`, -0.95% (inactive); to `O=C(CN1C(=O)CC(c2ccccc2)S(=O)(=O)c2ccccc21)NC1CCCC1` (stereo not drawn), 4.27% (inactive). Under `Cn1c2ccccc2c(=O)c2c(=O)n(Cc3ccco3)c(COc3ccccc3)nc21` stands -1.02% (inactive); under `CCOC(=O)c1c(C)c(C(=O)NCCc2ccc(S(N)(=O)=O)cc2)c(C)n1CC`, -1.43% (inactive); under `Cc1c(NS(=O)(=O)c2ccc(NC3CCCC3)c([N+](=O)[O-])c2)c(=O)n(-c2ccccc2)n1C`, 12.5% (active).

Turning to `Cn1c(=O)c2c(ncn2CC(=O)N2CCN(c3ccccc3)CC2)n(C)c1=O`, the activation was 3.74% (inactive).

Regarding `CCC(=O)c1c(CC)c2n3c1=CC[C@H]3CC(Br)C=2` (stereo partly drawn), the activation was -0.76% (inactive). With `C(=N\n1cnnc1)/c1cccnc1`, the activation was 9.82% (active). Under `CCCOC1CCCN(Cc2cn(C)nc2-c2ccccc2F)C1` (stereo not drawn) stands 0.85% (inactive). With `Cc1nc(Cl)cc(N/N=C/c2ccccc2)n1`, the activation is -2.14% (inactive). `COc1ccc(-c2cc(C(=O)N/N=C/c3cccnc3)c3ccccc3n2)c(OC)c1`: the activation was -1.67% (inactive).

`O=C(Nc1ccc(C(=O)O)cc1)/C(=C\c1ccccc1)NC(=O)c1ccc(Br)cc1`: the activation was 0.53% (inactive). To `O=C1c2cccc(OCC(=O)N3N=C(c4cccs4)CC3c3ccc(F)cc3)c2CCN1Cc1ccccc1` (stereo not drawn) belongs 11.2% (active); to `COc1cc(NS(=O)(=O)c2ccc(NC(=O)CN3C(=O)c4ccccc4C3=O)cc2)ncn1`, 0.85% (inactive); to `COc1ccc(CCNC(=O)COc2ccc3c(c2)OCO3)cc1`, -1.39% (inactive). To `O=C1NC(=Nc2ccc(Cl)cc2)SC1Cc1cccc(Cl)c1Cl` (stereo not drawn) belongs -2.63% (inactive). To `CC(=O)C[C@@H]1OC[C@H](C)N1S(=O)(=O)c1ccc(C)cc1` belongs 1.64% (inactive); to `COC(=O)[C@@]12C[C@@H](CC(=O)N3CCCCC3)C(=O)N(Cc3ccc4c(c3)OCO4)C1=CCC(C)(C)C2`, -2.52% (inactive). `O=C(COc1ccc(Cl)cc1Cl)NCCCNC(=O)c1cnccn1`: the activation is 1.09% (inactive). To `O=C(CCC1CCN(C(=O)c2cccc(Cl)c2F)CC1)Nc1ccccc1` belongs -1.31% (inactive); to `CCOC(=O)C1=C(O)CSC1=Nc1cccc(Cl)c1`, -2.26% (inactive). To `O=C(NCCCNC(=O)c1ccccc1Cl)c1cnccn1` belongs 17.1% (active).

For `CCCCN(CC)C(=O)C1CCCN(S(=O)(=O)c2cccc3nsnc23)C1` (stereo not drawn), the activation was -1.18% (inactive). In the case of `O=C(NCc1ccccc1)C(c1cccnc1)N(C(=O)c1csnn1)c1ccc(F)cc1` (stereo not drawn), the activation was 4.37% (inactive). As for `COC(=O)C[C@@H]1C=C[C@@H](NS(=O)(=O)c2cccc(OC)c2)[C@@H](CO)O1`, the activation was 2.56% (inactive). To `COc1ccc(NS(=O)(=O)c2ccc(C(=O)Nc3c(C)n(C)n(-c4ccccc4)c3=O)cc2)cc1` belongs -1.99% (inactive); to `COCCn1c(SCC(=O)N2CCCCCC2)nc2c(c1=O)SCC2`, 0.25% (inactive). For `CC(=O)Oc1ccccc1C1=NN(C(C)=O)C(c2ccccc2)C1` (stereo not drawn), the activation is 1.26% (inactive). To `C/C(CC(=O)Nc1ccc(N(C)C)cc1)=N\NC(=O)c1ccccc1F` belongs 15.4% (active); to `CC(NC(=O)CCCC1CCCCC1)c1ccc(S(N)(=O)=O)cc1` (stereo not drawn), -0.93% (inactive). Under `O=S(=O)(Cc1ccccc1)c1nc2ccccc2n1Cc1ccccn1` stands -0.52% (inactive); under `Cc1ccc2c(c1)N(CC(=O)N1CCCc3ccccc31)C(=O)C(C)O2` (stereo not drawn), -0.78% (inactive); under `CCCCN(C)CCNC(=O)C1CCCN(S(=O)(=O)c2cccc3nsnc23)C1` (stereo not drawn), 14.2% (active). Consider `Cc1cccc(NC(=O)Nc2nnc(-c3ccccc3)o2)c1`, for which the activation was -2.14% (inactive). Under `Cc1cccc(NC(=O)c2cccc(C(F)(F)F)c2)c1` stands 0.86% (inactive); under `CCC(C)C(=O)Nc1ccccc1N1CCN(c2ccc(F)cc2)CC1` (stereo not drawn), 1.32% (inactive). Take `Cc1ccn(CC(=O)N2N=C(C(F)F)CC2(O)C(F)F)n1` (stereo not drawn): the activation was -1.11% (inactive). Under `CC(C)NC(=O)c1ccc(Sc2ccccc2)c([N+](=O)[O-])c1` stands 14.4% (active). `COc1ccc(-c2cc3ccc(OCc4nn[nH]n4)cc3oc2=O)cc1`: the activation is 0.67% (inactive). To `Cc1ccccc1CN1CCCCC(NC(=O)Nc2ccccc2F)C1=O` (stereo not drawn) belongs -2.49% (inactive).

Take `CSc1sc(C(=O)NNC(=O)c2ccc(Cl)cc2)c2c1C=CCC2`: the activation was -0.42% (inactive).

As for `COc1ccc(-c2ccc(Nc3ccc(S(=O)(=O)N4CCCC4)cc3)nn2)cc1OC`, the activation is -5.27% (inactive). Consider `O=C1CCN(Cc2ccc([N+](=O)[O-])cc2)CCN1[C@H](CO)Cc1ccccc1`, for which the activation is -6.98% (inactive). Take `O=C1CN(C(=O)COC(=O)C2CC(=O)N(Cc3ccco3)C2)c2ccccc2N1` (stereo not drawn): the activation was 12.4% (active).
